Source: PubChem
L3MBTL1 block = L3MBTL1 (human) inhibition; Q9Y468; Potency, µM (doses to about 57.1 µM), for inactives: at the highest dose activity, negative = inhibition, usual class: inhibitors; AID 485360; AlphaScreen L3MBTL1–H3K9me1 peptide binding; hit rate 0.66% among 230,000; note: % is set by controls: 0 for no effect and ±100 for the full control effect; nearly all actives have a fitted effect of over 60% in size
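AlphaScreen proximity signal between nickel-chelate acceptor and streptavidin donor beads (final 10 ug/mL) reports binding of 50 nM L3MBTL1 to 75 nM biotin-H3 K9me1 peptide; complex incubated with compounds 30 min at room temperature; cefsulodin titration as control.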
JMJD2A Tudor = blocks the human JMJD2A Tudor domain | O75164 | AlphaScreen JMJD2A-Tudor / H3K4me3 peptide binding | Potency, µM (highest dose often 114 µM), for inactives: at the top dose activity change, negative = inhibition, most hits filed as inhibitors | hit rate 4.4% among 390,000; note: % is set by controls: 0 for no effect and ±100 for the full control effect; nearly all actives have a fitted effect of over 50% in size
G9a block = inhibitors of human histone lysine methyltransferase G9a. AID 504332. Q96KQ7. Potency, µM (doses to about 102 µM), for inactives: at the highest dose activity, negative = inhibition, hits mostly inhibitors. hit rate 8.8% among 350,000. G9a H3K9 monomethylation, AlphaScreen, 2 h; note: % is set by controls: 0 for no effect and ±100 for the full control effect; nearly all actives have a fitted effect of over 75% in size
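AlphaScreen read-out: biotin-H3K9 peptide (500 nM) methylation by 20 nM enzyme with 20 uM SAM, 2 h at room temperature after 15 min compound preincubation; anti-monomethyl H3K9 antibody plus donor/acceptor beads, 10 min dark.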
HP1b chromo inh = HP1-beta chromodomain-methylated histone interaction inhibition | AlphaScreen HP1-beta / biotin-H3K9me3 peptide binding | Potency, µM (series often up to 114 µM), without a hit: at the highest dose activity change, negative = inhibition, usual class: inhibitors | hit rate 0.56% among 390,000 | AID 540317; note: nearly all actives have a fitted effect of over 70% in size
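HP1-beta protein (50 nM final) preincubated 30 min at room temperature with biotinylated H3(1-18)K9me3 peptide (50 nM) in PBS pH 7.4, 0.01% Tween-20, then compound added for 30 min. AlphaScreen streptavidin donor/nickel chelate acceptor beads (10 ug/mL final), 30 min dark, luminescence read.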
BAZ2B inh = inhibitors of human BAZ2B bromodomain. AlphaScreen BAZ2B-H3K14Ac peptide displacement. Potency, µM (top dose mostly 114 µM), for the others: top-dose activity change, negative = inhibition, actives largely listed as inhibitors. hit rate 4.4% among 360,000; note: % is set by controls: 0 for no effect and ±100 for the full control effect; nearly all actives have a fitted effect of over 60% in size
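AlphaScreen luminescence quantifies BAZ2B engagement of H3K14Ac peptide; the protein and biotinylated peptide are both at 50 nM final, buffer PBS pH 7.4 with 0.01% Tween-20, all steps at room temperature.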
Sfp PPTase inh = Sfp phosphopantetheinyl transferase inhibition; Q9F4F7; Biochemical Sfp PPTase activity, qHTS; Potency, µM, for inactives: largest response in the series, negative = inhibition, most hits filed as inhibitors; hit rate 3.5% among 310,000; AID 1490;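 note: the enzyme is Sfp with the accession as filed and its product quenches rhodamine fluorescence; 0% = enzyme reaction without inhibitor and -100% = no enzyme wells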
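After 15 min at room temperature with compound, 15 nM Sfp received 5 uM rhodamine-CoA plus 12.5 uM BHQ-2-ybbR (50 mM Hepes pH 7.6, 10 mM MgCl2). Rate came from the fluorescence difference over 30 min, ex 525/em 598 nm.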
Starred values were filed as active, the others as inactive; ! = not active in a repeat; [ ] = another dose, or the depositor's remark. Sampled rows, rich in hits. Any-hit rate of the full collection: about 12%. Calls come from the whole dose curve; as a rule, active = well fitted curve in the direction sought with a large enough effect; inconclusive = small, poorly fitted or top-dose-only effect, or another doubt; inactive = no such curve, though single readings can be large; an effect the other way counts as inactive or inconclusive. Potency is the fitted concentration of half-maximal effect.

For O=C(CSc1nnc(-c2ccccc2O)n1-c1ccccc1)Nc1cccc(C(=O)O)c1 the results were L3MBTL1 block 19%, JMJD2A Tudor -3%, G9a block 50µM*, HP1b chromo inh 18%, BAZ2B inh inconclusive and Sfp PPTase inh -3%.
Screening CC1(C)Cc2c(sc(NC(=O)C(C)(C)C)c2C#N)C(C)(C)N1 returned L3MBTL1 block -3%, JMJD2A Tudor -10%, G9a block -9%[59 µM], HP1b chromo inh 25%, BAZ2B inh 2% and Sfp PPTase inh -8%.
Screening COC(=O)CC1c2ccccc2C=C(C2CC2)N1C(=O)OC (configuration not stated) returned Sfp PPTase inh -4%.
CCN1CCN(C(=S)NCCc2ccccc2)CC1 was read as L3MBTL1 block -3%, JMJD2A Tudor 3.2µM*, G9a block inconclusive, HP1b chromo inh inconclusive, BAZ2B inh 79µM* and Sfp PPTase inh -26%.
COc1cccc(-c2n[nH]c(=S)n2Cc2ccco2)c1OC was read as L3MBTL1 block -5%, JMJD2A Tudor 7.9µM*, G9a block inconclusive, HP1b chromo inh 14%, BAZ2B inh -5% and Sfp PPTase inh -6%.
CC(C)CCNC(=S)Nc1ccccn1 was read as L3MBTL1 block 1%, JMJD2A Tudor -13%, G9a block 1µM*, HP1b chromo inh 24%, BAZ2B inh -13% and Sfp PPTase inh -43%.
For CCN(CC)C(=O)c1sc2c(c1C)c(=O)n(-c1ccc(C)c(C)c1)c(=O)n2CC(=O)Nc1ccc(F)cc1 the results were JMJD2A Tudor -26%, G9a block 4%[59 µM], HP1b chromo inh 23% and BAZ2B inh -8%.
O=c1[nH]c(-c2ccncc2)nc2ccccc12 was read as L3MBTL1 block 4%, JMJD2A Tudor inconclusive, G9a block 8.9µM*, HP1b chromo inh inconclusive, BAZ2B inh -8% and Sfp PPTase inh 14µM*.
For Cc1nn(-c2nc(-c3ccc(F)cc3)cc(C(F)(F)F)n2)c(C)c1Br the results were JMJD2A Tudor 24%, G9a block 38%[59 µM], HP1b chromo inh 56% and BAZ2B inh 25%.
For CS(=O)(=O)c1ccc(C(=O)OC2CCOC2=O)cc1[N+](=O)[O-] (configuration not stated) the results were JMJD2A Tudor -27%, G9a block 50µM*, HP1b chromo inh 6%, BAZ2B inh -23% and Sfp PPTase inh 7%.
`COC(=O)c1ccc(NC(=O)CN2CCN(S(=O)(=O)c3cc(Cl)ccc3OC)CC2)cc1` gave L3MBTL1 block -6%, JMJD2A Tudor -9%, G9a block 35µM*, HP1b chromo inh 22%, BAZ2B inh 3% and Sfp PPTase inh 1%.
NC(=S)n1[nH]c(-c2ccc([N+](=O)[O-])cc2)c(N=Nc2ccc(O)cc2)c1=O was read as JMJD2A Tudor inconclusive, G9a block 56µM*, HP1b chromo inh inconclusive, BAZ2B inh 50µM* and Sfp PPTase inh -28%.
COc1ccc(/C=C2\SC(=S)N(CCC(=O)NC3C=CS(=O)(=O)C3)C2=O)cc1 (configuration not stated) was read as JMJD2A Tudor -23%, G9a block -11%, HP1b chromo inh 24%, BAZ2B inh -20%[57.1 µM] and Sfp PPTase inh 6%.
Screening CCCCCCCCCCCCCCCCn1cc[n+](Cc2ccccc2)c1C returned Sfp PPTase inh 13µM*.
Screening O=C(Nc1ccccc1C(=O)OCc1cc(=O)n2nc(C3CC3)sc2n1)c1cccc(Cl)c1 returned JMJD2A Tudor -8%, G9a block 14%[59 µM], HP1b chromo inh 4% and BAZ2B inh -9%.
